# Source: PubChem BioAssay (Tox21)
# Several values for one entry are separate records, joined by “and”; a condition that tells them apart may be missing. Equal entries are not always repeated. A number with no mark means an inactive call. Inconclusive results are not listed. A call without a number means that no potency is given here. Activity calls are given as the source filed them. Unless noted, calls follow the shape of the dose curve; as a rule, active = well fitted curve in the direction sought with a large enough effect in the repeat runs; inconclusive = weak or mixed curves; inactive = no such curve, though single readings can be large; an effect the other way counts as inactive or inconclusive.
# Columns and labels:
# [1] = qHTS assay to identify small molecule agonists of the androgen receptor (AR) signaling pathway in the presence of an antagonist - cell viability counter screen (AID 1259379); also: nearly all actives have a fitted effect of over 25% in size; also: potency is read from the fitted curve at half-maximal effect
# Outline: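 Cytotoxicity is assessed by CellTiter-Fluor in MDA-kb2 cells carrying an MMTV-driven luciferase reporter. Cells receive 3.0uM nilutamide plus compounds at 15 concentrations and incubate 16 hr at 37C without CO2 before fluorescence reading.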
# [2] = target: Androgen receptor (Homo sapiens) (UniProt P10275); test: qHTS assay to identify small molecule agonists of the androgen receptor (AR) signaling pathway in the presence of an antagonist (AID 1259381; calls by dose curve; also: nearly all actives have a fitted effect of over 15% in size)
# Outline: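 Agonist-mode confirmation screen: human MDA-kb2 cells stably expressing luciferase under an MMTV promoter bearing AR and GR response elements, co-treated with 3.0uM nilutamide (final). Luminescence measured after 16hr compound incubation.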
# [3] = qHTS assay to identify small molecule agonists of the estrogen receptor alpha (ER-alpha) signaling pathway in the presence of an antagonist - cell viability counter screen (AID 1259386);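 also: cells exposed to compounds for 22 h at 37 °C before the viability read; nearly all actives have a fitted effect of over 30% in size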; also: potency is read from the fitted curve at half-maximal effect
# Outline: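 Cytotoxicity was measured in parallel with the ERE-luciferase agonist screen, in the same wells. The cells were VM7Luc4E2, which endogenously express ER-alpha, and treatment was with compounds plus 10.0nM ICI-182,780 for 22hr.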
# [4] = target: Progesterone receptor (Homo sapiens) (UniProt P06401); test: qHTS assay to identify small molecule agonists of the progesterone receptor (PR) signaling pathway (AID 1346784; calls by dose curve; also: nearly all actives have a fitted effect of over 30% in size)
# Outline: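 Fluorescence from LiveBLAzer B/G FRET substrate cleavage (2 hr, RT) reported PR activation in PR-UAS-bla HEK 293T cells treated 16 hr at 37C/5% CO2 with compounds; medium contained 2% charcoal-stripped FBS.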
# [5] = qHTS assay to identify small molecule antagonists of the TGF-beta/Smad signaling pathway - cell viability counter screen (AID 1346824); also: nearly all actives have a fitted effect of over 50% in size; also: potency is read from the fitted curve at half-maximal effect
# Outline: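 SBE-bla HEK 293T cells were plated overnight at 37 C, then given compounds in DMSO plus TGF-beta1 (added as 0.25 ng/mL solution) for 5 hr. After the bla read, CellTiter-Glo was added to the same wells and luminescence read after 30 min at room temperature.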
# [6] = qHTS assay to identify small molecule agonists of the TGF-beta/Smad signaling pathway (AID 1346859; active = well fitted activation curve with a large enough effect in the signal ratio in the repeat runs, not every such curve was filed as active; the % refers to the signal ratio; also: series mostly up to about 77 µM)
# Outline: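 After overnight seeding, SBE-bla HEK 293T cells are dosed with compounds in DMSO and kept 5 hr at 37 C, 5% CO2. LiveBLAzer-type FRET substrate is then applied for 2 hr at room temperature.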
# [7] = qHTS assay to identify small molecule antagonists of the estrogen receptor beta (ER-beta) signaling pathway - cell viability counter screen (AID 1259382); also: nearly all actives have a fitted effect of over 55% in size; also: potency is read from the fitted curve at half-maximal effect
# Outline: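 Cytotoxicity counter screen multiplexed with the beta-lactamase antagonist assay: GripTite HEK293T ER-beta-bla cells were treated 16 hr with test chemicals in the presence of 1nM 17-beta-estradiol, and viability was measured by CellTiter-Glo.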
# [8] = target: Estrogen receptor (Homo sapiens) (UniProt P03372); test: qHTS assay to identify small molecule agonists of the estrogen receptor alpha (ER-alpha) signaling pathway in the presence of an antagonist (AID 1259383; calls by dose curve; also: nearly all actives have a fitted effect of over 15% in size; also: potency is read from the fitted curve at half-maximal effect; as to activation: top concentration of the series differs between compounds)
# Outline: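 Agonist-mode confirmation in the presence of the ER antagonist ICI-182,780 at 10.0nM final. Breast-derived VM7Luc4E2 reporter cells were exposed to compounds for 22hr, and ERE-driven luciferase was quantified by luminescence.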
# [9] = qHTS assay to identify small molecule antagonists of the progesterone receptor (PR) signaling pathway - cell viability counter screen (AID 1346798); also: nearly all actives have a fitted effect of over 50% in size; also: potency is read from the fitted curve at half-maximal effect
# Outline: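 CellTiter-Glo luminescence; PR-UAS-bla HEK293T, 3,000 cells/well; compound + R5020, 16 hr, 37C/5% CO2; 30 min RT before read.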
# [10] = qHTS assay to identify small molecule agonists of the progesterone receptor (PR) signaling pathway - cell viability counter screen (AID 1346799; calls by dose curve; also: nearly all actives have a fitted effect of over 45% in size; also: potency is read from the fitted curve at half-maximal effect)
# Outline: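 In parallel with the beta-lactamase readout, cytotoxicity toward PR-UAS-bla HEK293T cells was measured by CellTiter-Glo luminescence following 16 hr compound incubation in 2% charcoal-stripped FBS medium.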
# [11] = target: Thyrotropin-releasing hormone receptor (Homo sapiens) (UniProt P34981); test: qHTS assay to identify small molecule antagonists of the thyrotropin-releasing hormone receptor (TRHR) signaling pathway (AID 1346877; active = well fitted inhibition curve with a large enough effect in the repeat runs, not every such curve was filed as active; also: series mostly up to about 51 µM)
# Outline: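 Antagonism is measured as suppression of the calcium response to 1 nM TRH in TRHR-HEK293 cells that have been dye-loaded for 2 h at 37 °C after overnight plating. Each compound is tested at 15 concentrations in triplicate.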
# [12] = target: Thyrotropin-releasing hormone receptor (Homo sapiens) (UniProt P34981); test: qHTS assay to identify small molecule agonists of the thyrotropin-releasing hormone receptor (TRHR) signaling pathway (AID 1346891; calls by dose curve;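 also: HEK293 cells expressing TRHR with calcium dye readout; series mostly up to about 58 µM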)
# Outline: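 Compounds were tested as agonists at 15 concentrations, in triplicate, on TRHR-Hek293 cells; calcium-sensitive dye fluorescence was recorded for 3 min following addition.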
# [13] = Human pregnane X receptor (PXR) small molecule agonists, qHTS cell viability counter screen (AID 1346977); also: nearly all actives have a fitted effect of over 50% in size; also: potency is read from the fitted curve at half-maximal effect
# Outline: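 Viability counter screen: CellTiter-Fluor signal in PXR-Luc HepG2 cells, 24hr compound exposure, 37C, 5% CO2.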
# [14] = qHTS assay to identify small molecule agonists of the estrogen receptor beta (ER-beta) signaling pathway - cell viability counter screen (AID 1259380); also: nearly all actives have a fitted effect of over 30% in size; also: potency is read from the fitted curve at half-maximal effect
# Outline: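 Cytotoxicity is measured in parallel with the reporter screen: after 16 hr compound exposure at 37C and a 2 hr LiveBLAzer step, CellTiter-Glo is added to the same ER-beta-UAS-bla HEK293T wells and luminescence read after 30 min.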
# [15] = qHTS assay to identify small molecule agonists of the TGF-beta/Smad signaling pathway - cell viability counter screen (AID 1346829); also: nearly all actives have a fitted effect of over 45% in size; also: potency is read from the fitted curve at half-maximal effect
# Outline: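 Here the cytotoxicity of library compounds is measured in SBE-bla HEK 293T cells treated for 5 hr, using CellTiter-Glo added to wells already read for the beta-lactamase reporter.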
# [16] = qHTS assay to identify small molecule agonists or antagonists of the thyroid stimulating hormone receptor (TSHR) signaling pathway - wild type cell line counter screen (AID 1259384; calls by dose curve)
# Outline: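 Wild-type HEK293 cells were plated 18 h at 37 C/5% CO2, pin-dosed with compound plus Ro20-1724 medium, held 30 min at room temperature, then given cAMP-d2 and anti-cAMP-cryptate; fluorescence was read after 1 h. Fifteen concentrations, triplicate.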
# [17] = target: Thyrotropin receptor (Homo sapiens) (UniProt P16473); test: qHTS assay to identify small molecule antagonists of the thyroid stimulating hormone receptor (TSHR) signaling pathway (AID 1259385; calls by dose curve; also: nearly all actives have a fitted effect of over 20% in size; also: potency is read from the fitted curve at half-maximal effect)
# Outline: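 TSHR-HEK293 cells were plated and held 18 h at 37C/5% CO2, then given compound plus Ro20-1724 and stimulated with TSH at 1.5 ng/mL final. After 30 min at room temperature, cAMP was detected with cAMP-d2/anti-cAMP-cryptate (1 h) by fluorescence.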
# [18] = target: Progesterone receptor (Homo sapiens) (UniProt P06401); test: qHTS assay to identify small molecule antagonists of the progesterone receptor (PR) signaling pathway (AID 1346795; active = well fitted inhibition curve with a large enough effect in the signal ratio in the repeat runs, not every such curve was filed as active; the % refers to the signal ratio; also: potency is read from the fitted curve at half-maximal effect)
# Outline: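 Fluorescence intensity measured 2 hr after adding beta-lactamase FRET substrate to PR-UAS-bla HEK293T cells that had been co-treated 16 hr with compound and 1 nM R5020 (final concentration) in 2% charcoal-stripped FBS.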
# Sequence of Androgen receptor (Homo sapiens) (P10275 whole entry, looked up): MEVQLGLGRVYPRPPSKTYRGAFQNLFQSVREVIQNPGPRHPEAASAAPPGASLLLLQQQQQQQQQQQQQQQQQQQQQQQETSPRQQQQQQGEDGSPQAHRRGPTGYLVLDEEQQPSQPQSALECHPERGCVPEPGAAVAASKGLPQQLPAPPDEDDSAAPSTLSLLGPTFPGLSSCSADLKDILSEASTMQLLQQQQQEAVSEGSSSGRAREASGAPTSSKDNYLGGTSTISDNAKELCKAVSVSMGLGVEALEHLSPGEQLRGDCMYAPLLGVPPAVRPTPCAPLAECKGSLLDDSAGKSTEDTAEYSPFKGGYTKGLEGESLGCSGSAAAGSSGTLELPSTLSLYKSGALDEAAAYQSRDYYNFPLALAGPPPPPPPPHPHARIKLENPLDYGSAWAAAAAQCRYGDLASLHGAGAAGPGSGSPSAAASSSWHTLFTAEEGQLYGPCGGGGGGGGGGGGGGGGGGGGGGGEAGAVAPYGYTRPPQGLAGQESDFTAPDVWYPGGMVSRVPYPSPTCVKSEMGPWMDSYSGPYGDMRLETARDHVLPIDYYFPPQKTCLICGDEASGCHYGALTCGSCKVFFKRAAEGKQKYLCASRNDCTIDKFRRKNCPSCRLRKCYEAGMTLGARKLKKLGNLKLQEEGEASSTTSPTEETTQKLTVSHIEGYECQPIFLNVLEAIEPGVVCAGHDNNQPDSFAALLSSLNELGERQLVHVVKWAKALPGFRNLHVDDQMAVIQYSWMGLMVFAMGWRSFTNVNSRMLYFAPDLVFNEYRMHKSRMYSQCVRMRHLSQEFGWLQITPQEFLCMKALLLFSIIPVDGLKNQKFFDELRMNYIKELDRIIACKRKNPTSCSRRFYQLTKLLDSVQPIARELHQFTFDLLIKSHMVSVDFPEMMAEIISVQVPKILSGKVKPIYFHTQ
# Sequence of Thyrotropin-releasing hormone receptor (Homo sapiens) (P34981 whole entry, looked up): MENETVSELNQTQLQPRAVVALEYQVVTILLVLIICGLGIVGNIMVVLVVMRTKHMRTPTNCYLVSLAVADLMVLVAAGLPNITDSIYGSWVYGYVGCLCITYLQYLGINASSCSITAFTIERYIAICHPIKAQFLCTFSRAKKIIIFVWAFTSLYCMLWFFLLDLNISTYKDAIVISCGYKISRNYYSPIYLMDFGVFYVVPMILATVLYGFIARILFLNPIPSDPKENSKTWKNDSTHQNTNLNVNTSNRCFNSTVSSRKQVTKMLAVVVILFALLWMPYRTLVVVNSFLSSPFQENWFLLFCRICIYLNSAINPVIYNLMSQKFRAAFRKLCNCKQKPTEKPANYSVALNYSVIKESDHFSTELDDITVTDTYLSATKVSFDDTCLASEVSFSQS
# Sequence of Thyrotropin receptor (Homo sapiens) (P16473 whole entry, looked up): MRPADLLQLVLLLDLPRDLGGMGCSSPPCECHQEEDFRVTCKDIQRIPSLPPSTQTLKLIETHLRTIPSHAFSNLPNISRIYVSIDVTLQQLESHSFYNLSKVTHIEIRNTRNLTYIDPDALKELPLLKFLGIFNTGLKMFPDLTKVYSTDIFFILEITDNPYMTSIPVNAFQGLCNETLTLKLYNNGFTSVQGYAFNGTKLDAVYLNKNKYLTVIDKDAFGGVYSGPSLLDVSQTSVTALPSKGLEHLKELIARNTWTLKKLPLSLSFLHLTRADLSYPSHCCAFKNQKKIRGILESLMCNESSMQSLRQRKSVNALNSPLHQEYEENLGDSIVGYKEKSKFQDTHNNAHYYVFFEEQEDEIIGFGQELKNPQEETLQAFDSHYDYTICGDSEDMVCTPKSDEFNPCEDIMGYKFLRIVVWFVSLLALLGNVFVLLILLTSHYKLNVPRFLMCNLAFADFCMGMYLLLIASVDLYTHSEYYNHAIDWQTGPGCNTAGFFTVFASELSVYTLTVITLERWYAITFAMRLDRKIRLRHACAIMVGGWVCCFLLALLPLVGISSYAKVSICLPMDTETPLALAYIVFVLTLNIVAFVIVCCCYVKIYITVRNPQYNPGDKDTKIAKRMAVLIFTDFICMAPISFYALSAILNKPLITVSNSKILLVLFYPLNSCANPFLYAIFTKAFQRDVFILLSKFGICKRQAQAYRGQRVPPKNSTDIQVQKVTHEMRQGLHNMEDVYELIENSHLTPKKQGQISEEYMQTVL
# Sequence of Estrogen receptor (Homo sapiens) (P03372 whole entry, looked up): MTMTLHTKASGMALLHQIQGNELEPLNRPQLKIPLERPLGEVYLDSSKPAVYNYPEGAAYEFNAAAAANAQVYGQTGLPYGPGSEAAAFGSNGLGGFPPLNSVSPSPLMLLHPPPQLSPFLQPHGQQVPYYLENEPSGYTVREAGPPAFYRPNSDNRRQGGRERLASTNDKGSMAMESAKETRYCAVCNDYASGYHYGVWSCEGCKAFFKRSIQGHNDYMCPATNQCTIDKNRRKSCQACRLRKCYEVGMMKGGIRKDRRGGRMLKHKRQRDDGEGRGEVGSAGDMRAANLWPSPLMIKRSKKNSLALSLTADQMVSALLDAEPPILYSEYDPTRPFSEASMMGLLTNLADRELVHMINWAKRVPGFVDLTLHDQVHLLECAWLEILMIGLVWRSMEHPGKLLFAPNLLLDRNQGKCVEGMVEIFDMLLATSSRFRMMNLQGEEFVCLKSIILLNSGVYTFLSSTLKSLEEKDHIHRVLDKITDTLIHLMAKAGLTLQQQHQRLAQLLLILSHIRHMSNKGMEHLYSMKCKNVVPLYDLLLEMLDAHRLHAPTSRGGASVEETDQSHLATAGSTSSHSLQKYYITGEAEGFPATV
# Sequence of Progesterone receptor (Homo sapiens) (P06401 whole entry, looked up): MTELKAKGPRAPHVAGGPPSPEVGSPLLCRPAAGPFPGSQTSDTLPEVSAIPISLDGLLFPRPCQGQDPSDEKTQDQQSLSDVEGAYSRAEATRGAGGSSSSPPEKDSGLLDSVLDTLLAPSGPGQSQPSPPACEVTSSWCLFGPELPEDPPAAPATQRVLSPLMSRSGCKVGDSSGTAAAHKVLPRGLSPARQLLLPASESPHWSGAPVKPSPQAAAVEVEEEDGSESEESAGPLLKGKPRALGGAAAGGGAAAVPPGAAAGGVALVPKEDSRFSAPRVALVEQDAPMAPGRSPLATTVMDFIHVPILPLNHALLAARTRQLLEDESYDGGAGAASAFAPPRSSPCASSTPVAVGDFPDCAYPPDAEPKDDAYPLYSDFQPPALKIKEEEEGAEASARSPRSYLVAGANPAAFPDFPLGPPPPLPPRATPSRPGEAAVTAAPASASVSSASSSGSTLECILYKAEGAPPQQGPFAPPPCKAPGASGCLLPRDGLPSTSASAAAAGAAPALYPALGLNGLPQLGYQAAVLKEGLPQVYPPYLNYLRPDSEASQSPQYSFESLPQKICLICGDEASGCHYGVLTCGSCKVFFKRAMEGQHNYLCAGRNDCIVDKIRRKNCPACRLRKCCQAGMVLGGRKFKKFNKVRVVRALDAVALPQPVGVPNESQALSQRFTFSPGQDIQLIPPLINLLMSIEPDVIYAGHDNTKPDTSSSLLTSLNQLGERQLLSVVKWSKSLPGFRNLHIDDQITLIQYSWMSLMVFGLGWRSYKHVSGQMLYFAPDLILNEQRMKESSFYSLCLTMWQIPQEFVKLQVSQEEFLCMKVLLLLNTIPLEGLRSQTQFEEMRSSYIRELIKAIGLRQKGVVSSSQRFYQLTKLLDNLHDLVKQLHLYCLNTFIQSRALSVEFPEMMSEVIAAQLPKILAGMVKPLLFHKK
SMILES,Potency [1],Potency [2],Potency [3],Potency [4],Potency [5],outcome [6],Potency [7],Potency [8],Potency [9],Potency [10],Potency [11],Potency [12],Potency [13],Potency [14],Potency [15],activation [6],outcome [16],Potency [17],Potency [18]
O=c1oc2ccccc2c(O)c1Cc1c(O)c2ccccc2oc1=O,inactive,inactive,inactive,inactive,inactive,inactive,–,–,–,–,–,–,–,–,–,–,–,–,–
Clc1ccc(Oc2ccccc2)cc1,inactive,inactive,inactive,inactive,inactive,inactive,inactive,inactive,inactive,inactive,inactive,inactive,inactive,–,–,–,–,–,–
CN(C)C(=S)[S-].CN(C)C(=S)[S-].[Cu+2],3.33 µM (active),–,13.2 µM (active),–,4.23 µM (active),–,7.45 µM (active),–,1.18 µM (active),1.49 µM (active),–,–,5.92 µM (active),5.92 µM (active),9.46 µM (active),-6.22% [at 15.8 µM],–,–,–
N#CSCSC#N,70.1 µM (active) and 67.9 µM (active),inactive,–,–,–,inactive,–,–,inactive,inactive,inactive,inactive,39.8 µM (active) and 53.9 µM (active),–,inactive,–,inactive,55.7 µM (active),–
CC(=O)[O-].[Tl+],inactive,–,inactive,–,inactive,inactive,38.8 µM (active),–,inactive,inactive,–,–,27.5 µM (active),2.75 µM (active),inactive,–,–,–,–
FC(Cl)(Cl)Cl,inactive,inactive,inactive,inactive,inactive,–,inactive,–,inactive,inactive,inactive,inactive,inactive,–,inactive,–,inactive,inactive,inactive
ClC(Cl)=C(c1ccc(Cl)cc1)c1ccc(Cl)cc1,inactive,–,inactive,inactive,inactive,–,inactive,inactive,inactive,61.1 µM (active),inactive,inactive,inactive,–,–,–,inactive,28 µM (active),6.26 µM (active)
N#Cc1ccc(O)cc1,inactive,inactive,inactive,inactive,inactive,–,inactive,inactive,inactive,inactive,inactive,inactive,inactive,–,inactive,–,inactive,inactive,inactive
Nc1ccccc1C(=O)Oc1ccc2ccccc2c1,inactive,inactive,inactive,inactive,inactive,inactive,inactive,2.17 µM (active),inactive,inactive,inactive,inactive,inactive,–,inactive,–,inactive,inactive,–
CCCCCCCCc1ccc(O)cc1,inactive,inactive,–,–,inactive,inactive,–,–,–,–,–,–,54.8 µM (active),–,inactive,–,inactive,inactive,20.4 µM (active)
CC(=O)c1ccc(-c2ccccc2)cc1,inactive,inactive,inactive,inactive,inactive,inactive,inactive,inactive,inactive,inactive,–,–,inactive,–,inactive,–,inactive,inactive,–
C=CC(=O)OCCCCOC(=O)C=C,54.5 µM (active),–,inactive,–,inactive,inactive,–,inactive,inactive,inactive,inactive,inactive,–,inactive,inactive,–,inactive,inactive,inactive
CCOP(=O)(NC(C)C)Oc1ccc(SC)c(C)c1 (stereo not given),inactive,inactive,inactive,inactive,inactive,inactive,inactive,–,–,–,inactive,inactive,inactive,–,inactive,–,inactive,–,–
